Several values for one entry are separate records, joined by “and”; a condition that tells them apart may be missing. Identical values can stand only once. Records with an inconclusive call do not appear. Activity calls are given as the source filed them. The call rests on the fitted dose curve; in most records, active means well fitted curve in the direction sought with a large enough effect; inconclusive means small, poorly fitted or top-dose-only effect, or another doubt; inactive means no such curve, though single readings can be large; an effect the other way counts as inactive or inconclusive.
Legend:
HEK293 = test: Cytotoxic Profiling of Annotated Libraries Using Quantitative High-Throughput Screening (AID 1296008); settings: Five cell lines viability, CellTiter-Glo ATP luminescence, 48-72 h; max response: hits give low values; further: nearly all actives have a fitted effect of over 60% in size
Method in brief: (§1)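 Compounds were pin-transferred onto cells and incubated 48 or 72 hr at 37 degree Celsius, 95% humidity. CellTiter-Glo was added, plates sat 10 min at room temperature, then ATP-coupled luminescence was imaged as the viability read-out.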

HaCat [1] = test: as above; settings: Five cell lines viability, CellTiter-Glo ATP luminescence, 48-72 h; max response: hits give low values
Method in brief: as §1

HACAT [2] = test: qHTS assay to identify novel small-molecules to repurpose for Merkel cell carcinoma treatment (AID 1296009); settings: MCC and control cell lines, CellTiter-Glo viability, 72 h; at 44.8 µM (top of the series) unless noted; further: nearly all actives have a fitted effect of over 60% in size
Method in brief: (§2)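 Viability readout: ATP luminescence (CellTiter-Glo) after 72 hr drug exposure at 37 degree celsius. Dose-response format was 8 points for NPC and 11 points for MIPE; data normalized to in-plate controls.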

MCC-13 = test: as above; settings: MCC and control cell lines, CellTiter-Glo viability, 72 h; series mostly up to 46 µM
Method in brief: as §2

NIH3T3 = test: Cytotoxic Profiling of Annotated Libraries Using Quantitative High-Throughput Screening (AID 1296008); settings: Five cell lines viability, CellTiter-Glo ATP luminescence, 48-72 h; max response: hits give low values; further: nearly all actives have a fitted effect of over 60% in size
Method in brief: as §1

MKL-1 = test: qHTS assay to identify novel small-molecules to repurpose for Merkel cell carcinoma treatment (AID 1296009); settings: MCC and control cell lines, CellTiter-Glo viability, 72 h; series mostly up to 46 µM; further: nearly all actives have a fitted effect of over 60% in size
Method in brief: as §2

MKL-2 = test: as above; settings: MCC and control cell lines, CellTiter-Glo viability, 72 h; series mostly up to 46 µM
Method in brief: as §2

UISO = test: as above; settings: MCC and control cell lines, CellTiter-Glo viability, 72 h; series mostly up to 46 µM
Method in brief: as §2

WaGa = test: as above; settings: MCC and control cell lines, CellTiter-Glo viability, 72 h; series mostly up to 46 µM
Method in brief: as §2

C33A = test: Primary qHTS to identify gynecologic anti-cancer compounds using libraries of approved drugs and bioactive compounds (AID 1345084); settings: Gynecologic cancer cell panel viability, ATPlite luminescence, 48 h; series mostly up to 57.5 µM; further: nearly all actives have a fitted effect of over 55% in size
Method in brief: (§3)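 Measured: luminescence after ATPlite addition (15 min, RT). Exposure: 48 h, 37 C, 5% CO2.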

Hek293T = test: as above; settings: Gynecologic cancer cell panel viability, ATPlite luminescence, 48 h, control line for the selectivity index; series mostly up to 57.5 µM
Method in brief: as §3

KB-3-1 = test: Cytotoxic Profiling of Annotated Libraries Using Quantitative High-Throughput Screening (AID 1296008); settings: Five cell lines viability, CellTiter-Glo ATP luminescence, 48-72 h; max response: hits give low values; further: nearly all actives have a fitted effect of over 60% in size
Method in brief: as §1

MCC-26 = test: qHTS assay to identify novel small-molecules to repurpose for Merkel cell carcinoma treatment (AID 1296009); settings: MCC and control cell lines, CellTiter-Glo viability, 72 h; series mostly up to 46 µM; further: nearly all actives have a fitted effect of over 60% in size
Method in brief: as §2

Es-2 = test: Primary qHTS to identify gynecologic anti-cancer compounds using libraries of approved drugs and bioactive compounds (AID 1345084); settings: Gynecologic cancer cell panel viability, ATPlite luminescence, 48 h; series mostly up to 57.5 µM; further: nearly all actives have a fitted effect of over 55% in size
Method in brief: as §3

HeLa = test: as above; settings: Gynecologic cancer cell panel viability, ATPlite luminescence, 48 h; series mostly up to 57.5 µM
Method in brief: as §3

JEG-3 = test: as above; settings: Gynecologic cancer cell panel viability, ATPlite luminescence, 48 h; series mostly up to 57.5 µM
Method in brief: as §3
On the % scale 0 is the no-effect control and ±100 the full control effect; potency means the concentration at half of the fitted maximal effect.

O=C(O)c1ccc(-c2cc3cccnc3c(-c3ccc4nonc4c3)n2)cc1
inactive: outcome (HaCat [1]) | outcome (HACAT [2]) | Potency (MCC-13)
active: Potency (HEK293) 14.8 µM

CC1=C(/C=C/C(C)=C/C=C/C(C)=C/C(=O)Nc2ccc(O)cc2)C(C)(C)CCC1
active: Potency (HEK293) 5.96 µM | Potency (NIH3T3) 21.1 µM | Potency (MKL-1) 26.6 µM | Potency (MKL-2) 10.6 µM | Potency (UISO) 9.44 µM | Potency (WaGa) 23.7 µM | Potency (C33A) 7.94 µM | Potency (Hek293T) 20 µM

O=C1C(Cl)=C(NCCN2CCOCC2)C(=O)c2ncccc21
active: Potency (HEK293) 13.2 µM | Potency (KB-3-1) 20.9 µM | Potency (MCC-13) 16.6 µM | Potency (MCC-26) 8.33 µM | Potency (MKL-1) 1.32 µM | Potency (MKL-2) 2.96 µM | Potency (UISO) 8.33 µM

NS(=O)(=O)c1cccc2c1C(=O)c1cccc(O)c1C2=O
active: Potency (HEK293) 16.6 µM | Potency (NIH3T3) 0.935 µM | Potency (MCC-26) 0.833 µM | Potency (MKL-1) 0.132 µM | Potency (MKL-2) 0.264 µM | Potency (UISO) 0.662 µM | Potency (WaGa) 0.132 µM

CCc1ccc(OCc2ccccc2C(=O)Nc2ccc3nc(C)cc(N)c3c2)cc1
active: Potency (HEK293) 8.33 µM | Potency (HaCat [1]) 11.8 µM | Potency (NIH3T3) 9.35 µM | Potency (MCC-13) 18.7 µM

O=C1NC(=O)C(=Cc2ccc3c(c2)OC(F)(F)O3)S1
inactive: max response (HEK293) -24.8% | max response (HaCat [1]) -0.402% | Potency (MCC-13) | Potency (MCC-26) | Potency (MKL-1) | Potency (MKL-2) | Potency (UISO)

CC(C)(C)Cn1c(N)nc2ccc(-c3[nH]c(C(C)(C)C)nc3-c3ccc(F)cc3)nc21
active: Potency (HEK293) 11.6 µM | Potency (HaCat [1]) 5.9 µM and 4.61 µM
inactive: Potency (MKL-1) | Potency (MKL-2) | Potency (C33A) | Potency (Es-2) | Potency (HeLa) | Potency (JEG-3)

CNC(=O)c1ccccc1Sc1ccc2c(C=Cc3ccccn3)n[nH]c2c1
active: Potency (HEK293) 14.8 µM | Potency (NIH3T3) 3.72 µM | Potency (WaGa) 11.8 µM
inactive: Potency (MCC-26)

CC(C)OC(=O)CCCC=CC[C@@H]1[C@H](C=C[C@@H](O)COc2cccc(C(F)(F)F)c2)[C@H](O)C[C@@H]1O
inactive: Potency (MKL-1)
active: Potency (HEK293) 11.8 µM

C=C1C(=O)[C@@]23C(CC[C@@H]1[C@H]2O)[C@@]12CO[C@]3(O)[C@@H](O)[C@@H]1C(C)(C)CC[C@@H]2O (stereo not given in full)
inactive: Potency (HeLa)
active: Potency (HEK293) 13.2 µM and 8.2 µM | Potency (NIH3T3) 18.7 µM | Potency (MCC-13) 16.6 µM | Potency (MKL-1) 1.18 µM | Potency (MKL-2) 0.935 µM | Potency (UISO) 14.8 µM | Potency (WaGa) 0.833 µM | Potency (C33A) 28.2 µM | Potency (Hek293T) 28.2 µM

CC[C@@H]1C=C(C)C[C@H](C)C[C@H](OC)[C@H]2O[C@@](O)(C(=O)C(=O)N3CCCC[C@@H]3C(=O)O[C@H](C(C)=C[C@@H]3CC[C@H](Cl)[C@H](OC)C3)[C@H](C)[C@@H](O)CC1=O)[C@H](C)C[C@H]2OC
inactive: outcome (KB-3-1) | max response (NIH3T3) -7.01% | Potency (MCC-13) | Potency (MCC-26)
active: Potency (HEK293) 16.6 µM

O=C(Nc1cccc(Br)c1)c1cccc(S(=O)(=O)N2CCCCCC2)c1
inactive: max response (HaCat [1]) 4.06% and -1.39% | max response (NIH3T3) -21.3% | Potency (MCC-13) | Potency (MCC-26) | Potency (MKL-1) | Potency (MKL-2) | Potency (WaGa) | Potency (HeLa) | Potency (JEG-3)
active: Potency (HEK293) 13.2 µM and 9.2 µM

O=C(NOCC(O)CO)c1cc(Br)c(F)c(F)c1Nc1ccc(I)cc1F (stereo not given)
inactive: max response (HEK293) 0.434% | max response (KB-3-1) -16.7% | Potency (MKL-1) | Potency (MKL-2) | Potency (UISO) | Potency (WaGa)

Clc1ccc(C(c2ccc(Cl)cc2)n2cc[n+](CC(OCc3ccc(Cl)cc3Cl)c3ccc(Cl)cc3Cl)c2)cc1 (stereo not given)
active: Potency (HEK293) 14.8 µM | Potency (KB-3-1) 18.7 µM | Potency (MKL-1) 20.9 µM | Potency (MKL-2) 10.5 µM
inactive: Potency (MCC-13) | Potency (MCC-26)

CO[C@H]1C[C@@H]2CC[C@@H](C)[C@@](O)(O2)C(=O)C(=O)N2CCCC[C@@H]2C(=O)O[C@H]([C@H](C)C[C@@H]2CC[C@H](OCCO)[C@H](OC)C2)CC(=O)[C@H](C)C=C(C)[C@@H](O)[C@@H](OC)C(=O)[C@H](C)C[C@H](C)C=CC=CC=C1C
inactive: max response (HaCat [1]) -15.8% | Potency (MCC-13) | Potency (MKL-2)
active: Potency (HEK293) 0.0017 µM | Potency (NIH3T3) 8.33 µM | Potency (UISO) 0.833 µM

O=C(NCc1ccncc1)C12C[C@H]3C[C@@H](C1)CC(c1ccc(Cl)cc1)(C3)C2
active: Potency (HEK293) 10.5 µM
inactive: Potency (MCC-13) | Potency (MCC-26) | Potency (MKL-2)

CC(=NNC(=S)N1CCC1)c1ccccn1
inactive: Potency (MKL-1) | Potency (MKL-2)
active: Potency (HEK293) 0.0042 µM | Potency (NIH3T3) 0.0187 µM | Potency (MCC-13) 0.0743 µM | Potency (MCC-26) 0.418 µM | Potency (UISO) 0.0033 µM | Potency (WaGa) 0.0007 µM

C=CCc1ccc(O)c(-c2ccc(O)c(CC=C)c2)c1
inactive: max response (HEK293) -27.3% | max response (NIH3T3) -7.37% | Potency (MCC-13) | Potency (MCC-26) | Potency (WaGa)
active: Potency (HaCat [1]) 20.9 µM

Cc1ccc(/C=N/NC(=O)c2ccccc2Oc2ccccc2)o1
inactive: max response (HaCat [1]) -2.81% | Potency (MCC-13) | Potency (MCC-26) | Potency (MKL-1) | Potency (MKL-2) | Potency (UISO) | Potency (WaGa)
active: Potency (HEK293) 20.9 µM
